PubChem BioAssay AID1159580 (chemical genetic matrix, 2015)
Screen size: about 5,500 compounds; about 2,000 (36%) were called active. Inconclusive results (about 18%) are left out. No stated cut-off is given here; in the data, active means normalized growth mostly below about 0.91 (no sharp cut-off); inconclusive means no clear call, values can overlap the other calls; inactive means mostly above about 0.92. This is one part of the list.

Test: chemical genetic growth profiling, strain panel (AID 1159580);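 further: tested at 20 µM; growth read once vehicle control cultures reached saturation at 30 °C; 1 = growth at the plate median or of vehicle wells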
Settings: S. cerevisiae deletion strains, growth OD

Measured: normalized growth

O=C1C=CC(=O)c2c(O)c(Cl)c(Cl)c(O)c21
inactive: locus YER111C, strain swi4, stronger effect = lower value 0.984 | locus YJL129C, strain trk1, stronger effect = lower value 0.965 | locus YML120C, strain ndi1, stronger effect = lower value 0.928 | locus YOR290C, strain snf2, stronger effect = lower value 0.963
active: locus YAL021C, strain ccr4, stronger effect = lower value 0.0743 | locus YAL026C, strain drs2, stronger effect = lower value 0.0712 | locus YAL030W, strain snc1, stronger effect = lower value 0.065 | locus YBL061C, strain skt5, stronger effect = lower value 0.0691 | locus YBR009C, strain hhf1, stronger effect = lower value 0.0757 | locus YBR023C, strain chs3, stronger effect = lower value 0.0713 | locus YBR171W, strain sec66, stronger effect = lower value 0.0854 | locus YBR231C, strain swc5, stronger effect = lower value 0.0695 | locus YBR279W, strain paf1, stronger effect = lower value 0.0653 | locus YCL011C, strain gbp2, stronger effect = lower value 0.0661 | locus YCL016C, strain dcc1, stronger effect = lower value 0.0723 | locus YCL061C, strain MRC1, stronger effect = lower value 0.0708 | locus YCL069W, strain vba3, stronger effect = lower value 0.0675 | locus YCR088W, strain abp1, stronger effect = lower value 0.0687 | locus YDL005C, strain med2, stronger effect = lower value 0.0837 | locus YDL040C, strain nat1, stronger effect = lower value 0.0677 | locus YDR001C, strain nth1, stronger effect = lower value 0.0651 | locus YDR069C, strain doa4, stronger effect = lower value 0.0731 | locus YDR137W, strain rgp1, stronger effect = lower value 0.816 | locus YDR159W, strain sac3, stronger effect = lower value 0.817 | locus YDR195W, strain ref2 0.72 | locus YDR297W, strain sur2, stronger effect = lower value 0.0653 | locus YDR334W, strain swr1, stronger effect = lower value 0.0709 | locus YDR335W, strain msn5, stronger effect = lower value 0.0705 | locus YDR392W, strain spt3, stronger effect = lower value 0.11 | locus YEL003W, strain gim4, stronger effect = lower value 0.0616 | locus YEL037C, strain rad23, stronger effect = lower value 0.0635 | locus YEL061C, strain CIN8 (second series), stronger effect = lower value 0.0685 | locus YER015W, strain faa2, stronger effect = lower value 0.0696 | locus YER016W, strain bim1, stronger effect = lower value 0.0673 | locus YER155C, strain BEM2 (second series), stronger effect = lower value 0.101 | locus YFR010W, strain ubp6, stronger effect = lower value 0.0771 | locus YGL167C, strain pmr1, stronger effect = lower value 0.0844 | locus YGL173C, strain kem1, stronger effect = lower value 0.0767 | locus YGL227W, strain vid30, stronger effect = lower value 0.0694 | locus YGL240W, strain doc1, stronger effect = lower value 0.087 | locus YGL253W, strain hxk2, stronger effect = lower value 0.0606 | locus YHR013C, strain ard1, stronger effect = lower value 0.118 | locus YHR027C, strain rpn1, stronger effect = lower value 0.0722 | locus YHR030C, strain SLT2, stronger effect = lower value 0.114 | locus YHR079C, strain IRE1, stronger effect = lower value 0.132 | locus YHR142W, strain chs7, stronger effect = lower value 0.0821 | locus YJL092W, strain hpr5, stronger effect = lower value 0.066 | locus YJL095W, strain BCK1 (second series), stronger effect = lower value 0.0647 | locus YJL095W, strain BCK1, stronger effect = lower value 0.118 | locus YJL115W, strain asf1, stronger effect = lower value 0.0821 | locus YJL154C, strain vps35, stronger effect = lower value 0.0659 | locus YJL164C, strain tpk1, stronger effect = lower value 0.076 | locus YJL166W, strain qcr8, stronger effect = lower value 0.0693 | locus YJL187C, strain SWE1, stronger effect = lower value 0.0656 | locus YJR066W, strain TOR1, stronger effect = lower value -0.00728 | locus YKL160W, strain elf1, stronger effect = lower value 0.0955 | locus YKR026C, strain gcn3, stronger effect = lower value 0.0721 | locus YKR091W, strain srl3, stronger effect = lower value 0.0686 | locus YLL001W, strain dnm1, stronger effect = lower value 0.0682 | locus YLL026W, stronger effect = lower value 0.065 | locus YLL041C, strain sdh2, stronger effect = lower value 0.0651 | locus YLR027C, strain aat2, stronger effect = lower value 0.0649 | locus YLR113W, strain HOG1, stronger effect = lower value 0.129 | locus YLR221C, strain rsa3, stronger effect = lower value 0.0719 | locus YLR258W, strain gsy2, stronger effect = lower value 0.0692 | locus YLR262C, strain YPT6 (second series), stronger effect = lower value 0.0889 | locus YLR320W, strain mms22, stronger effect = lower value 0.0961 | locus YLR342W, strain FKS1, stronger effect = lower value 0.0745 | locus YLR357W, strain rsc2, stronger effect = lower value 0.136 | locus YLR370C, strain arc18, stronger effect = lower value 0.0692 | locus YLR384C, strain iki3, stronger effect = lower value 0.0665 | locus YMR058W, strain fet3, stronger effect = lower value 0.0663 | locus YMR125W, strain sto1, stronger effect = lower value 0.0829 | locus YMR129W, stronger effect = lower value 0.0652 | locus YMR205C, strain PFK2, stronger effect = lower value 0.0948 | locus YMR231W, strain pep5, stronger effect = lower value 0.0753 | locus YNL071W, strain lat1, stronger effect = lower value 0.0684 | locus YNL183C, strain NPR1, stronger effect = lower value 0.021 | locus YNL209W, strain ssb2, stronger effect = lower value 0.0691 | locus YNL248C, strain rpa49, stronger effect = lower value 0.0871 | locus YNL322C, strain KRE1 (second series), stronger effect = lower value 0.0721 | locus YNR049C, strain mso1, stronger effect = lower value 0.0642 | locus YOR001W, strain rrp6, stronger effect = lower value 0.0755 | locus YOR070C, strain gyp1, stronger effect = lower value 0.0663 | locus YOR080W, strain dia2, stronger effect = lower value 0.104 | locus YOR083W, strain WHI5, stronger effect = lower value 0.0727 | locus YOR106W, strain vam3, stronger effect = lower value 0.0721 | locus YOR231W, strain MKK1, stronger effect = lower value 0.129 | locus YOR265W, strain rbl2, stronger effect = lower value 0.0661 | locus YOR270C, strain vph1, stronger effect = lower value 0.108 | locus YPL051W, strain arl3, stronger effect = lower value 0.0733 | locus YPL078C, strain atp4, stronger effect = lower value 0.852 | locus YPL106C, strain sse1, stronger effect = lower value 0.116 | locus YPL240C, strain hsp82, stronger effect = lower value 0.0634 | locus YPL256C, strain CLN2, stronger effect = lower value 0.147
